SKKanGAS inh: S. pyogenes SKKanGAS growth inhibitors in kanamycin, primary screen, streptokinase expression inhibitor project, SKKanGAS strain, BacTiter-Glo luminescence; 6 h; inhibition, % at 7.5 µM; 300,000 tested, 1.3% active; AID 1662, 2009;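 active = mean replicate score, as percent of positive control median, at least 50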;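 note: strain carries kanamycin resistance gene driven by streptokinase promoter and grows in 40 µg/ml kanamycin; loss of luminescence reflects streptokinase promoter inhibition or plain growth inhibition; 0% = median of DMSO wells and 100% = positive control at its reference dose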
PfHsp90 yeast 2: growth inhibition of PfHsp90-expressing yeast, primary screen, antimalarial PfHsp90 inhibitor project, S. cerevisiae, BacTiter-Glo luminescence, single point, set 2; BacTiter-Glo ATP, 48 h; yeast lacking PDR1 and PDR3 efflux regulators; inhibition, % at 9.4 µM; 310,000 tested, 0.32% active; AID 504621, 2011;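 active = every replicate shows inhibition above about 80%, whatever the replicate mean, limit read from the data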;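 note: 0% = DMSO neutral controls and 100% = 20 µM radicicol positive controls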
tim10-1 inh: growth inhibitors of tim10-1 mutant yeast, primary screen, luminescence, uHTS; S. cerevisiae tim10-1 ts strain growth, BacTiter-Glo, 24 h; 330,000 tested, 2.2% active; inhibition, % at 20 µM; AID 463190, 2010;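 active = inhibition of at least 40%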;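 note: mutant grown at 25 °C; 0% = DMSO wells with yeast and 100% = wells holding no yeast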
tim23-1 inh: growth inhibitors of tim23-1 mutant yeast, primary screen, luminescence, uHTS; S. cerevisiae tim23-1 growth, BacTiter-Glo luminescence, 24 h; inhibition, % at 20 µM; 330,000 tested, 1.3% active;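 active = growth inhibition of the mutant yeast at or above 50%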;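 note: temperature-sensitive mutant grown at 25 °C; plate controls were DMSO-treated mutant yeast for no effect and medium wells lacking yeast for full effect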
TIM10 inh: growth inhibitors of isogenic TIM10 control yeast, primary screen, counter-screen for tim10-1 yeast inhibitor project, luminescence, uHTS. S. cerevisiae TIM10 strain growth, BacTiter-Glo luminescence, 24 h. inhibition, % at 10 µM. 330,000 tested, 1.4% active. AID 463195, 2010;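 active = inhibition of 40% or more at the single tested concentration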;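 note: wild-type TIM10 isogenic control strain grown at permissive 25 °C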
* hit, by the source's call. An excerpt weighted towards active compounds, which were near 4.4% of everything screened.

`Cc1ccc(OCC(=O)NNC(=S)NC(=O)C2CC2)c(C)c1` gave PfHsp90 yeast 2 104*, tim10-1 inh 20, tim23-1 inh 21 and TIM10 inh -6.
O=C(Nc1ccc2c(c1)OCCO2)c1ccc(Br)s1 was read as SKKanGAS inh 1 and PfHsp90 yeast 2 -7.
`Cc1cccnc1Nc1nc(-c2ccccc2)cs1` gave SKKanGAS inh 14, PfHsp90 yeast 2 -7, tim10-1 inh 8, tim23-1 inh 50 and TIM10 inh 1.
`Oc1cccc2ccc(/C=C/c3ccccc3Br)nc12` gave SKKanGAS inh 103*, PfHsp90 yeast 2 98*, tim10-1 inh 18, tim23-1 inh 28 and TIM10 inh -1.
For CCCCN(CCCC)C(=S)N/N=C/c1c(C)[nH]n(-c2ccccc2)c1=O the results were SKKanGAS inh 88*, PfHsp90 yeast 2 -17, tim10-1 inh 19, tim23-1 inh 10 and TIM10 inh 26.
For CCOc1ccc(/C=N/NC(=S)NC2CC3CC2C2C=CCC32)cc1 (centres undefined) the results were SKKanGAS inh 64*, PfHsp90 yeast 2 -16, tim10-1 inh 32, tim23-1 inh 25 and TIM10 inh 29.
For Cc1ccc(NC(=O)c2ncn(CCCN(C)CCc3ccccn3)n2)cc1C the results were PfHsp90 yeast 2 -23.
CCCCC[n+]1ccn(C2=C([O-])c3ccccc3C(=O)/C2=N\S(=O)(=O)c2ccc(Br)cc2)c1 was read as SKKanGAS inh 97*, PfHsp90 yeast 2 1, tim10-1 inh 21, tim23-1 inh 5 and TIM10 inh 12.
Screening CCCN(CC(=O)Nc1ccccc1C)C(=O)COC(=O)c1cnc(C)cn1 returned PfHsp90 yeast 2 29.
`CN(C)CCCN(C(=O)CCc1ccccc1)c1nc2ccc(F)cc2s1` gave SKKanGAS inh -9, PfHsp90 yeast 2 15, tim10-1 inh 28, tim23-1 inh 4 and TIM10 inh 17.
Cn1cccc1C(=O)Nc1nc(-c2ccccn2)cs1 was read as SKKanGAS inh 81*, PfHsp90 yeast 2 -28, tim10-1 inh 1, tim23-1 inh 23 and TIM10 inh 4.
For O=C(OCC(=O)N1CCc2ccccc21)c1cncc(Br)c1 the results were SKKanGAS inh -12, PfHsp90 yeast 2 3, tim10-1 inh -27, tim23-1 inh 19 and TIM10 inh -3.
O=c1cc(-c2ccccc2)nc2cc(-c3ccc(Br)cc3)[nH]n12 was read as SKKanGAS inh 11, PfHsp90 yeast 2 -8, tim10-1 inh -11, tim23-1 inh 6 and TIM10 inh 0.
For Cc1ccc(NC(=O)Cn2cnc3c(NCc4ccccc4)ncnc32)cc1C the results were PfHsp90 yeast 2 -14, tim10-1 inh 5, tim23-1 inh 17 and TIM10 inh -25.
`O=C(COC(=O)/C=C/c1ccccc1F)Nc1nnc(-c2ccccc2)o1` gave SKKanGAS inh 68*, tim10-1 inh -4, tim23-1 inh 4 and TIM10 inh -7.
For O=c1[nH][nH]c(-c2ccccc2)c1C=Nc1ccc(C(F)(F)F)cc1 the results were SKKanGAS inh 8, tim10-1 inh 20, tim23-1 inh 25 and TIM10 inh 4.
O=C(N/N=C/c1ccc([N+](=O)[O-])o1)c1ccc(NS(=O)(=O)c2cccs2)cc1 was read as SKKanGAS inh 72*, PfHsp90 yeast 2 5, tim10-1 inh 18, tim23-1 inh 26 and TIM10 inh 8.
For Cc1cccn2c(Nc3ccccc3)c(-c3ccccn3)nc12 the results were SKKanGAS inh 68*, PfHsp90 yeast 2 -26, tim10-1 inh -8, tim23-1 inh -37 and TIM10 inh 4.
Screening O=c1cc(/N=C/c2coc3c(ccc4ccccc43)c2=O)[nH]c(=S)[nH]1 returned SKKanGAS inh 87*, PfHsp90 yeast 2 -1, tim10-1 inh 16, tim23-1 inh 0 and TIM10 inh 2.
For Cc1cc(C(=O)N/N=C/c2cc(N=Nc3ccccc3)ccc2O)n[nH]1 the results were SKKanGAS inh 88* and PfHsp90 yeast 2 -18.
Screening COc1ccc(S(=O)(=O)Nc2cc3c4c(c2)CCC(=O)N4CCC3)cc1C returned SKKanGAS inh 7, PfHsp90 yeast 2 5, tim10-1 inh 3, tim23-1 inh -5 and TIM10 inh 15.
For COCCCNC(=S)NNC(=S)Nc1cccc(Cl)c1 the results were SKKanGAS inh 52*, PfHsp90 yeast 2 -16, tim10-1 inh 25, tim23-1 inh 20 and TIM10 inh 33.
`CCOC(=O)C1CCN(C(=O)c2ccc3c(=O)n4nc(Nc5cc(C)ccc5C)sc4nc3c2)CC1` gave SKKanGAS inh 50*, PfHsp90 yeast 2 -15, tim10-1 inh 25, tim23-1 inh 20 and TIM10 inh 12.
`O=C(/C=C/c1ccccc1)NC(=S)Nc1ccc(N2CCOCC2)c(Cl)c1` gave SKKanGAS inh -8, PfHsp90 yeast 2 3, tim10-1 inh 17, tim23-1 inh -3 and TIM10 inh -19.
COc1ccc(S(=O)(=O)N(C(=O)c2ccncc2)c2ccc(OC(=O)c3ccncc3)cc2)cc1 was read as SKKanGAS inh -17, PfHsp90 yeast 2 91*, tim10-1 inh -8, tim23-1 inh -2 and TIM10 inh -56.
Cc1ccc(/C=N/n2c(-c3ccccc3)n[nH]c2=S)cc1 was read as SKKanGAS inh 8, PfHsp90 yeast 2 12, tim10-1 inh -4, tim23-1 inh 11 and TIM10 inh -9.
`Cc1onc(-c2ccccc2)c1C(=O)NNC(=S)NC(=O)c1ccc(Br)cc1` gave SKKanGAS inh 125* and PfHsp90 yeast 2 -16.
`CCCCCCCCCc1nc2sc3c(c2c(=O)n1NC(=O)c1ccccc1[N+](=O)[O-])CC(C)(C)OC3` gave SKKanGAS inh 65*, PfHsp90 yeast 2 -14, tim10-1 inh 19, tim23-1 inh 16 and TIM10 inh 22.
O=C(Nc1nc(-c2ccccc2)cs1)c1ccccc1NS(=O)(=O)c1ccc(F)cc1 was read as SKKanGAS inh 85*, PfHsp90 yeast 2 103*, tim10-1 inh -27, tim23-1 inh 7 and TIM10 inh -84.
For c1ccc(OCc2nc3c4c(ncn3n2)-c2ccccc2CC42CCCC2)cc1 the results were SKKanGAS inh 52*, PfHsp90 yeast 2 -7, tim10-1 inh -17, tim23-1 inh -6 and TIM10 inh -26.
`Fc1ccc2nc(Nc3nc4cc5c(cc4s3)OCCO5)sc2c1` gave SKKanGAS inh 50*, PfHsp90 yeast 2 2, tim10-1 inh 32, tim23-1 inh 35 and TIM10 inh 18.
Screening COc1ccc(/C=C2\Sc3ccc(C(=O)NC4CC4)cc3N(C)C2=O)cc1OC returned SKKanGAS inh 70*, PfHsp90 yeast 2 17, tim10-1 inh 2, tim23-1 inh 16 and TIM10 inh 18.

Compound activity from PubChem.
